Measurements: ChEMBL document CHEMBL3988442, “University of Dundee, Small-Polar-MMV Screening Library” (2021)
About 13,000 (27%) of roughly 48,000 compounds showed an effect of 50% or more. The list shows a part of the results.

system: Wolbachia pipientis; test: Anti-Wolbachia Cell-Based Screen; assay type: functional; set-up: scale not given: in the data most compounds retested in dose-response had high values; details: 5 µM

Row | Structure (SMILES) | Percent Effect [%]
1 | COc1ccc2nnc(CCC(=O)Nc3nc(C)c(C)s3)n2n1 | 119
2 | CCOC1CCN(C(=O)c2ccc(-n3ncc(C#N)c3N)cc2)CC1 | -10.17
3 | CCc1nc(CN2CCCC(NCc3nnc(C4CC4)n3C)C2)no1 (centres undefined) | 109.6
4 | Cc1noc([C@]23COC[C@H]2CN(S(=O)(=O)C2CC2)C3)n1 | 7.077
5 | Cc1ccc(=O)n(Cc2csc(N(C)C3CC3)n2)n1 | 2.512
6 | Cc1cnn(C2CCCN(C(=O)c3ccnc(-n4cncn4)c3)C2)c1 (centres undefined) | 91.3
7 | CCn1ccnc1CN(C)C(C(=O)O)c1ccc(C(C)(C)C#N)cc1 (centres undefined) | -18.43
8 | NCc1ccnc(Oc2ccc(F)cc2)c1 | 111.3
9 | CC(C)(C)NC(=O)C1CSCN1S(=O)(=O)c1ccccc1F (centres undefined) | -0.6778
10 | Cc1ccccc1CS(=O)(=O)NCCCN1CCCC1 | -20.74
11 | Cc1cnn(C2CN(CC(O)COCc3ccc4c(c3)OCO4)C2)c1 (centres undefined) | -34.94
12 | CCN(Cc1cc(=O)n2cc(Br)ccc2n1)C1CC1 | 1.133
13 | CCCC(=O)NCC(=O)NC(c1ccc(Cl)cc1)C(F)(F)F (centres undefined) | -4.192
14 | COc1ccc(-n2ccc(C(=O)N(C)C(C)C3(C)CC3)n2)cc1 (centres undefined) | 114.7
15 | F[C@@H]1CN(CC2CC2)C[C@@H]1OCc1nc2cnccc2[nH]1 | 0.2441
16 | O=C(c1cscn1)N1CCC2(CCCN(CCOc3ccccc3)C2)C1 (centres undefined) | 112
17 | F[C@@H]1CN(Cc2ccccc2)C[C@@H]1OCc1nc2ccccc2[nH]1 | -3.249
18 | COc1cccc2sc(N3CCN(C(=O)c4cc(C)on4)CC3)nc12 | 127.7
19 | CNc1cc(C)nc(NCc2cc(C)cc3c(C)c(C)[nH]c23)n1 | 13.77
20 | O=C(COCC1CC1)NCC(c1ccccc1)N1CCc2sccc2C1 (centres undefined) | 1.717
21 | CCCn1cc(C(=O)N2CCOC(c3nc(-c4cccs4)no3)C2)cn1 (centres undefined) | 93.77
22 | Cc1nc(CN2CCCn3c(nc(Cn4ccnc4)cc3=O)C2)cs1 | 17.01
23 | CCc1cnc(C)nc1NC(C)C(=O)Nc1cc(F)ccc1C (centres undefined) | -2.868

Row | Structure (SMILES) | Percent Effect [%]
24 | CC(O)CN1CCc2onc(C(c3ccccc3)c3ccccc3)c2C1 (centres undefined) | -15.19
25 | CS(=O)(=O)NC[C@]12COC[C@H]1CN(C(=O)c1ccccc1)C2 | 7.31
26 | CSCCC(Nc1nc(C)cc(C)n1)C(=O)NCC1CCOCC1 (centres undefined) | 96.94
27 | c1ccc2nc(N3CCCC(Cn4cncn4)C3)cnc2c1 (centres undefined) | 3.637
28 | COCCn1c2c(ccc1=O)CCN(C(=O)Cc1ccsc1)CC2 | 97.29
29 | Cc1cc(N2CCC(O)CC2)nc(C)n1 | 10.82
30 | Cc1cccc(N2CCN(CCC(=O)NCc3cccnc3)CC2)c1 | 6.039
31 | O=C(Cc1cccc(Cl)c1)N[C@@H]1CCNC[C@H]1O | 4.451
32 | CC(OCC1CC1)C(=O)NCc1cccc(CN2CCN(C)CC2)c1 (centres undefined) | 14.4
33 | COCCn1nc(C(=O)N(C)Cc2ccc3ccccc3c2)ccc1=O | 98.47
34 | Cc1ccc(CN2Cc3nnn(C)c3C(COCCN(C)C)C2)s1.O=C(O)C(F)(F)F.O=C(O)C(F)(F)F (centres undefined) | 3.026
35 | Cc1noc(C)c1CN(C)CCC(=O)N1CCc2sccc2C1 | -7.36
36 | CCOc1cccc(CNC(=O)NCC(O)c2cccc(F)c2)c1 (centres undefined) | 5.413
37 | COc1cc(NC(=O)NC(C2CC2)C2CC2)ccc1N1CCOC1=O | -4.711
38 | CCOc1cccc(C(=O)Nc2ccncc2)c1 | 88.42
39 | Cn1cc(C2CCCN2C(=O)c2cnc(C3CC3)s2)cn1 (centres undefined) | 90.11
40 | CC(=O)N1CCOC(c2c(C(=O)O)sc3ccccc23)C1 (centres undefined) | 123
41 | Cc1ccc2c(c1)c(CNC(=O)C1CC(=O)N(CCN(C)C)C1)nn2C (centres undefined) | 14.04
42 | Cc1ccc(NC(=O)[C@H]2C[C@H](C(=O)O)CN(CC3CC3)C2)cn1 | 109.3
43 | CCn1c(Cn2ccnc2)nnc1C1CCN(Cc2ccc(C)o2)CC1 | -1.566
44 | COc1nn(C)cc1C(=O)NCC(=O)NCc1cccnc1 | -2.836
45 | CC(=O)N1CCN(Cc2ccc(F)cc2)CC2(CC(=O)N(C)C2)C1.O=C(O)C(F)(F)F (centres undefined) | 98.03
46 | CCC(CC)c1nnc(NC(=O)NC(C)Cn2cccn2)s1 (centres undefined) | 102.8

Row | Structure (SMILES) | Percent Effect [%]
47 | Cc1nc(N2CCN(C)CC2)ncc1C(=O)N1CC(C)(C)C(C)(O)C1 (centres undefined) | -4.468
48 | COc1ccc2c(c1)nc1n2[C@@H](CNCc2ncccc2C)COC1 | -5.483
49 | CC(C)N1CCC(c2cccc(C(=O)N(C)C)n2)CC1 | 126.2
50 | CC(=O)N1Cc2ccccc2C[C@H]1C(=O)N(C)CCc1ccccn1 | -17.28
51 | O=C(O)C(F)(F)F.O=C(c1ccsc1)N1C[C@@H]2CCN(c3cccnc3)C[C@@H]2C1 | -7.879
52 | Cc1nc(-c2c(C)noc2C)cc(C2CCN(S(=O)(=O)N(C)C)CC2)n1 | 103.8
53 | CC(=O)c1ccc(N2CCCC(CO)(Cc3ccccc3F)C2)nc1 (centres undefined) | -130
54 | COc1cc(C)nc(N2CCN(C(=O)CCc3cccs3)CC2)n1 | -2.18
55 | Cc1cc(CC(=O)NCC(O)COc2ccc(F)c(F)c2)n[nH]1 (centres undefined) | -4.204
56 | COCC(=O)NC[C@H]1CC[C@H](c2ccnc3ncnn32)CC1 | 112
57 | CCOc1cccc(CCNC(=O)Cc2ccn[nH]2)n1 | -27.67
58 | Cc1cc(C)n(CC2CCCN2CCCc2nc3ccccc3o2)n1 (centres undefined) | 125.1
59 | Cc1oc(C(C)C)cc1C(=O)N1C[C@H]2CC[C@@H]1CN(C(=O)N(C)C)C2 | -18.45
60 | Cc1cc(-c2nn3c(C)nnc3s2)n[nH]1 | 0.3213
61 | CC(=O)Cn1cc(C#N)c(=O)c2cc(Br)ccc21 | -39.25
62 | CCn1cc(CN2CCN(Cc3cccc(OC)c3)C(=O)C2)cc1C#N | -7.886
63 | Cc1ccc(-c2n[nH]cc2CNCC2CCN(CC(C)O)CC2)cc1 (centres undefined) | 92.7
64 | CCN1CC[C@]2(CN(C(=O)[C@H]3CCCO3)C[C@H]2c2ccccc2)C1=O | -5.714
65 | O=C(NC1(c2nc(C3CC3)no2)CCCCC1)c1cccnc1O | -6.139
66 | Cc1cc(C)n(CC(=O)N(C)Cc2csc(-c3cccs3)n2)c(=O)n1 | -2.174
67 | O=C(COc1cccc(Br)c1)N1CCN(c2nccs2)CC1 | 20.8
68 | CCOCCCC(=O)N1CCN(c2cccc(OC)c2)C(C)C1 (centres undefined) | 5.389
69 | Cl.NCc1ccc(OC(F)F)cc1OC(F)F | -11.87
